Measured values from PubChem BioAssay (EPA / NIEHS).
Inconclusive results are not listed. Active and inactive are the calls of the source. Rule for the calls: active = hit-call score of the fitted dose curve at least 0.9, where 1 is the maximum; inconclusive = response in the unintended direction; inactive = score below 0.9.

Key:
[1] = TOX21_p53_BLA_p2_viability: Viability Assessment in the Tox21 HCT-116 p53 Agonism Beta-lactamase Assay, Phase 2 (AID 2283591);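 note: compound exposure lasted 16 h at 37 °C; actives lower the ATP signal meaning cytotoxicity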
Procedure, shortened: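 HCT-116 p53-bla cells (4000/well) rested 5 h at 37C, then received compounds in DMSO (217-fold dilution) for 16 h at 37C, 5% CO2. After the CCF4 read, CellTiter-Glo was added; ATP luminescence was read after 30 min at room temperature.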

[2] = target: Cellular tumor antigen p53 (Homo sapiens) (UniProt P04637); assay: TOX21_p53_BLA_p2_ratio: Tox21 HCT-116 p53 Agonism Beta-lactamase Assay, Ratio, Phase 2 (AID 2283592)
Procedure, shortened: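 Plated HCT116 p53-bla cells (4000/well) received compound after 5 h, then 16 h at 37C/5% CO2. CCF4-AM added, 2 h RT. Ratio of 460 to 530 nm emission taken as the p53 reporter signal.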

[3] = target: Cellular tumor antigen p53 (Homo sapiens) (UniProt P04637); assay: TOX21_p53_BLA_p3_ratio: Tox21 HCT-116 p53 Agonism Beta-lactamase Assay, Ratio, Phase 3 (AID 2283596)
Procedure, shortened: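 Cells were seeded at 4000/well, rested 5 h at 37C, then dosed with DMSO compound solutions (217-fold dilution) for 16 h. CCF4-AM substrate was loaded for 2 h at room temperature, and the 460/530 nm emission ratio was fitted for gain of signal versus DMSO.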

[4] = target: Cellular tumor antigen p53 (Homo sapiens) (UniProt P04637); assay: TOX21_p53_BLA_p5_ratio: Tox21 HCT-116 p53 Agonism Beta-lactamase Assay, Ratio, Phase 5 (AID 2283599)
Procedure, shortened: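 HCT-116 cells carrying a p53-inducible beta-lactamase reporter were seeded at 4000 cells/well and dosed after 5 h with compound in DMSO (217-fold dilution). After 16 h at 37C, CCF4-AM substrate was added for 2 h, and the 460/530 nm emission ratio was scored as gain-of-signal versus DMSO.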

[5] = TOX21_p53_BLA_p5_viability: Viability Assessment in the Tox21 HCT-116 p53 Agonism Beta-lactamase Assay, Phase 5 (AID 2283600)
Procedure, shortened: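 Workflow: seed 4000 cells per well, wait 5 h, add compounds (DMSO, 217-fold dilution), incubate 16 h, load CCF4-AM 2 h, add CellTiter-Glo, read luminescence after 30 min.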

[6] = TOX21_p53_BLA_p4_viability: Viability Assessment in the Tox21 HCT-116 p53 Agonism Beta-lactamase Assay, Phase 4 (AID 2283597);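 note: hits lower the luminescence signal meaning cytotoxicity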
Procedure, shortened: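 Readout: ATP luminescence (CellTiter-Glo), measured 30 min after reagent addition at RT. The reagent followed a 2 h CCF4-AM incubation, and the cells had been exposed to compound for 16 h at 37C.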

[7] = target: Cellular tumor antigen p53 (Homo sapiens) (UniProt P04637); assay: TOX21_p53_BLA_p4_ratio: Tox21 HCT-116 p53 Agonism Beta-lactamase Assay, Ratio, Phase 4 (AID 2283601)
Procedure, shortened: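 HCT116 cells carrying an inducible beta-lactamase reporter were plated at 4000 cells/well, rested 5 h, then exposed to compounds in DMSO (217-fold dilution) for 16 h at 37C. CCF4-AM substrate was loaded 2 h at room temperature; 460/530 nm emission ratio scored gain-of-signal versus DMSO.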

Measured: outcome

Cellular tumor antigen p53 (Homo sapiens), sequence (P04637 whole entry, looked up): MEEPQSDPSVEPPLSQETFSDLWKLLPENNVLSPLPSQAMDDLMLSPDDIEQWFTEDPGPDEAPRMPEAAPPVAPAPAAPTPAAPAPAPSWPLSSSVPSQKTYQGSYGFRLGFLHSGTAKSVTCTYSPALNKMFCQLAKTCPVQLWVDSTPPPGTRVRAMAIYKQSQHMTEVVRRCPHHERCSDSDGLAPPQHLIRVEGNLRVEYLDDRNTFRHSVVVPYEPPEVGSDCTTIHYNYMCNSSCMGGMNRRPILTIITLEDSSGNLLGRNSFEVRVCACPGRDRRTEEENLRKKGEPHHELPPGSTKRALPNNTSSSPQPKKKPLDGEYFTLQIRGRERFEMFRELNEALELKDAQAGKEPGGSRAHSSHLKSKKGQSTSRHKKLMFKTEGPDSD

Cc1c(NC(=O)c2cccnc2)c(=O)n(-c2ccccc2)n1C
inactive: [1] | [2] | [3] | [4] | [5]

CC(C)Cn1cnc2c(N)nc3ccccc3c21
inactive: [1] | [2] | [3] | [4] | [5]

CC[N+](CC)(CC)CCC(O)(c1ccccc1)C1CCCCC1 (centres undefined)
inactive: [1] | [2] | [3] | [6] | [5] | [7]

NC(CSCC(=O)O)C(=O)O (centres undefined)
inactive: [1] | [2] | [3] | [4] | [5]

CCOC(=O)Cc1cccc(-c2cc(CCCCCCc3ccc(O[C@H]4O[C@H](COC(C)=O)[C@@H](OC(C)=O)[C@H](OC(C)=O)[C@@H]4OC(C)=O)c(-c4cccc(CC(=O)OCC)c4)c3)ccc2O[C@H]2O[C@H](COC(C)=O)[C@@H](OC(C)=O)[C@H](OC(C)=O)[C@@H]2OC(C)=O)c1
inactive: [1] | [2] | [3] | [6] | [7]

C=C(C)C(=O)OCCC[Si](Cl)(Cl)Cl
inactive: [1] | [2] | [3] | [6] | [5] | [7]

O=C(O)c1ccc(OCCn2ccnc2)cc1
inactive: [1] | [2] | [3] | [6] | [5] | [7]

C/C=C/c1ccc(OCC)c(O)c1
inactive: [1] | [2] | [3] | [4] | [5]

CCOC(=O)OC(C)OC1=C(C(=O)Nc2ccccn2)N(C)S(=O)(=O)c2ccccc21 (centres undefined)
inactive: [1] | [2] | [3] | [6] | [5] | [7]

CC1CCc2c(N3CCC(O)CC3)c(F)cc3c(=O)c(C(=O)O)cn1c23 (centres undefined)
inactive: [1] | [2] | [3] | [6] | [7]
